# Screening data from PubChem.
# MITF act = MITF TRPM1 promoter activation in melanoma cells | AID 588334 | activation, % at 12.5 µM | 0.75% of 300,000 active | SK-MEL-5 TRPM1-promoter luciferase, 24 h; % of positive control, neutral wells = 0;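 active means mean activation of at least 80% with every replicate also reaching 80%; inconclusive means mean reaches 80% but some replicate falls short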;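 further: 0% = neutral control wells and 100% = parthenolide positive control wells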
# Env fusion inh = inhibitors of HIV Env-mediated cell fusion. HeLa-JRFL Env/CEM21 cell fusion, luciferase. 1.1% of 360,000 active. inhibition, % at 12.3 µM. AID 651610;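 active means mean replicate inhibition score of at least 50 and every replicate individually at or above 50; inconclusive means only one of the two criteria met; inactive means mean below 50 and not all replicates reaching 50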;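 further: 0% = plate neutral controls and 100% = maraviroc near 300 nM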
# INS-1E GSIS act = GLuc luminescence reporter in INS-1E cells, primary screen for activators of glucose-dependent secretion of insulin. INS-1E GLuc reporter insulin secretion, 2-3 h. activation, % at 16.6 µM. 0.61% of 370,000 active. AID 743287;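 active means lowest replicate activation of at least 40%, so every replicate reaches that level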;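 further: 0% = median of neutral control wells and 100% = median of IBMX positive control wells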
# Wnt bcat act = activates Wnt/beta-catenin signaling in a reporter cell assay; AID 743398; activation, % at 9.35 µM; 1.2% of 300,000 active; activator, plate reader; in the data active means activation above about 30%, passing the limit was not always enough; inconclusive means no clear call, values can overlap the other calls;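 further: 0% = neutral control wells and 100% = positive control wells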
# CFTR F508del cor = correctors of CFTR F508del function in bronchial epithelial cells | CFBE cells, YFP halide quenching; stimulated with forskolin plus potentiator P3; % fluorescence drop versus neutral controls | activity (quench increase), % at 7.58 µM | 0.36% of 350,000 active | AID 720511;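 active means mean added fluorescence quench of at least 8% versus neutral control, with both replicates also reaching 8%; inconclusive means only one of the mean or replicate conditions met; inactive means mean below 8% and not both replicates reaching 8%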;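 further: cells transiently co-express mutant CFTR-F508del with the halide-sensitive YFP; corrector assay measuring rescue of mutant channel to the surface after 24 h compound exposure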
# An asterisk follows results filed as active; ? = inconclusive; . = not tested or not shown; ! = not active in a repeat; [ ] = another dose, or the depositor's remark. Most compounds without a hit are left out; they make up all but 2.7% or so of the library.
SMILES,MITF act,Env fusion inh,INS-1E GSIS act,Wnt bcat act,CFTR F508del cor
CC(C)Oc1cccc(C(=O)NC2=NCCS2)c1,31,-30,-2,-2,1
Cc1cccc(S(=O)(=O)N2[C@@H]3CNC[C@H]2C3c2ccc(-c3ccccc3C)cc2)c1 (stereo partly specified),.,.,7,.,1
COc1ccccc1Oc1ncnc2c1cnn2-c1ccccc1,91*,-21,38,10,0
CNC[C@H]1Oc2c(NS(C)(=O)=O)cccc2C(=O)N(C)C[C@@H]1C,.,.,18,.,.
CN(C)C(=O)[C@@H]1[C@@H](CO)[C@@H]2Cn3c(ccc(-c4ccccc4)c3=O)[C@H]1N2Cc1ccccn1,.,.,-1,.,.
O=C(NC(=S)Nc1ccc(-c2ccccc2)cc1)c1ccccc1,20,-23,23,-2,10*
COCC#Cc1ccc2c(c1)O[C@@H](CN(C)Cc1ccccc1F)[C@H](C)CN([C@H](C)CO)S2(=O)=O,.,20[16.7 µM],-20,.,-1
Cc1ccsc1CN(C)C(=O)c1cc(S(=O)(=O)N2CCOCC2)ccc1N1CCCC1,7,.,-11,44*,3
COc1ccc(OC)c(/C=C/C(=O)OCC(=O)NCc2cccs2)c1,-4,.,14,-3,-2
Cc1noc(C)c1NC(=O)Nc1ccc2c(c1)CC(=O)N([C@@H](C)CO)C[C@@H](C)[C@H](CN(C)C(=O)Nc1ccccc1)O2,.,6[16.7 µM],16,.,-3
COc1ccc(C(=O)Nc2cccc(OC(=O)c3ccco3)c2)cc1,110*,-78,12,28,0
CCN(CC)S(=O)(=O)c1ccc(NS(=O)(=O)c2cccc(C)c2)cc1,1,-5,.,39*,.
CC(=O)NC1C(OCc2ccccc2)OC(CO)C(OC(C)=O)C1OC(C)=O (stereo unspecified),-5,7,6,36*,.
CCC(C)OC(=O)C[N+](C)(C)CCOC1CC2CCC1(C)C2(C)C (stereo unspecified),-15,66*,-15,-9,0
Cc1onc(-c2ccccc2)c1C(=O)OCCOc1cccc(Cl)c1,-19,75*,14,-5,0
COc1ccc(NC(=O)N(C)C[C@@H]2Oc3ccc(N(C)C)cc3CC(=O)N([C@H](C)CO)C[C@@H]2C)cc1,.,3[16.7 µM],7,.,2
Brc1csc(/C=N/Nc2nc3ccccc3s2)c1,84*,-425,-7,.,.
COc1ccc(S(=O)(=O)N(C)C[C@H]2OCCCC[C@H](C)Oc3ccc(NS(C)(=O)=O)cc3C(=O)N([C@@H](C)CO)C[C@@H]2C)cc1,.,18[16.7 µM],-11,.,-2
Cc1ccc(-c2nc(CS(=O)CC(=O)NCc3ccco3)c(C)o2)cc1 (stereo unspecified),6,1,-20,0,0
CCc1nc2oc3ccccc3c(=O)c2c(=O)n1-c1ccc(C)cc1,.,-76,1,44*,1
CCOc1cccc(N(C(=O)Cc2cccs2)C(C(=O)NC2CCCCC2)c2cccn2C)c1 (stereo unspecified),5,89*,.,-2,.
CC1(C(=O)NCc2cccs2)Cc2c(-c3ccc4c(c3)OCO4)ccnc2O1 (stereo unspecified),.,-308,-10,-3,9.5*
Cc1ccccc1OCCNc1cc(N2CC(C)NC(C)C2)ccc1[N+](=O)[O-] (stereo unspecified),10,-6,42*,-3,6
CC1CN(c2ccc([N+](=O)[O-])c(NCCOc3ccc(Cl)cc3)c2)CC(C)N1 (stereo unspecified),-7,-10,-34,-3,-8
Cn1c(-c2ccccc2)c(C#Cc2ccc(N)cc2)c2ccccc21,3,70*,.,-8,-2
COCC1CCCN(Cc2cn(Cc3ccccc3)nc2-c2cc3ccccc3o2)C1 (stereo unspecified),15,58*,-39,-1,5
O=[N+]([O-])c1ccc(CSc2nc3ccccc3[nH]2)cc1,?,-60,-24,21,.
Clc1ccc(-n2nnc(-c3cccnc3Cl)n2)cn1,126*,-101,4,41*,-1
O=C(c1ccco1)N1CCN(Cc2cc(=O)c(OCc3ccccc3)co2)CC1,2,.,7,-2,0
